Data as given in ChEMBL document CHEMBL3988442, “University of Dundee, Small-Polar-MMV Screening Library” (2021).
For some assays here: Potency and affinity values are given separately.

Legend:
Design in all cases: scale not given: direction of the effect not stated beside the values
[1] = target: Protein translocase subunit SecA (Escherichia coli (strain K12)) (UniProt P10408); assay: Assay to Identify E. coli SecA ATPase Inhibitors; type: functional; conditions: 30 µM
[2] = target: T1, Ubiquitin-activating enzyme e1, putative (Leishmania donovani (strain BPK282A1)) (UniProt E9BSI1); assay: Leishmania donovani Ubiquitin Activating Enzyme (LdE1); type: functional; conditions: 30 µM
T1 sequence (whole entry): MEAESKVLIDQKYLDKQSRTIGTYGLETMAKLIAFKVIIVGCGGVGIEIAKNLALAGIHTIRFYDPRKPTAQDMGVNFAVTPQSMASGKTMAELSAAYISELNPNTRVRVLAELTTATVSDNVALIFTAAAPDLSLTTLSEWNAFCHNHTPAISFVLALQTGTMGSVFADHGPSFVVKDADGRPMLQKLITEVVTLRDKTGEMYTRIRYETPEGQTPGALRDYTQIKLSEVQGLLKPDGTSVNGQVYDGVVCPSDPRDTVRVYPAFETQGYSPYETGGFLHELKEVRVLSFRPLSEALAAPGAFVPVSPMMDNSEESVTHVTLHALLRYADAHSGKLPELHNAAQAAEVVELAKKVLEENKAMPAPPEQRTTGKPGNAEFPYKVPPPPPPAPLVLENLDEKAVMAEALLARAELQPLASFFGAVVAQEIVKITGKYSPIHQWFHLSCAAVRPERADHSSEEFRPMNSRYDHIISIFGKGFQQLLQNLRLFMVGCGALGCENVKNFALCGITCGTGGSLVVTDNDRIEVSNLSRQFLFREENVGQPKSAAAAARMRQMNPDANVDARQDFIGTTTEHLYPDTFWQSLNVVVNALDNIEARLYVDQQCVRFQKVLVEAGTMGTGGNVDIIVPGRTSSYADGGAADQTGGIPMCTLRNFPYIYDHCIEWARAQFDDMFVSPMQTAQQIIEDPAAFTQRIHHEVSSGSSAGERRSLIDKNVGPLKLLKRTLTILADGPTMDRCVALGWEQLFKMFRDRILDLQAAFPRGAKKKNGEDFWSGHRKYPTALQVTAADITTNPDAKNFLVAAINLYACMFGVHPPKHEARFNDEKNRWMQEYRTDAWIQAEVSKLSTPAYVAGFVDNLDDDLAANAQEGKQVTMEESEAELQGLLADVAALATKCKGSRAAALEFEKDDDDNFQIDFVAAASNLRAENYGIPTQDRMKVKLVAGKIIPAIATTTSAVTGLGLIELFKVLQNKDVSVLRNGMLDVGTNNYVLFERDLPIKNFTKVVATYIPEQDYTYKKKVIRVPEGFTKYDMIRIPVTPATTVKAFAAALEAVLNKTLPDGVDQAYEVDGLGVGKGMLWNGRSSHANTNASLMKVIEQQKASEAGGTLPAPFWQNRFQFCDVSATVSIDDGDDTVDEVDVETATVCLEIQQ

[3] = target: AMP-activated protein kinase, AMPK (Homo sapiens) (UniProt P54646+O43741+P54619+Q9UGJ0+Q9Y478+Q13131+Q9UGI9); assay: AMP-dependent Kinase enzyme assay. An in vitro enzyme assay that detects ADP turnover that is directly proportional to AMPK activity. This uses naive AMPK that is activated during the assay with MK-8722; type: functional; conditions: 30 µM
[4] = target: Sialic acid-binding Ig-like lectin 9 (Homo sapiens) (UniProt Q9Y336); assay: Hs-Siglec9 ALPHAscreen SOP 20170721; conditions: 10 µM
Chain of Sialic acid-binding Ig-like lectin 9 (Homo sapiens) (Q9Y336 whole entry): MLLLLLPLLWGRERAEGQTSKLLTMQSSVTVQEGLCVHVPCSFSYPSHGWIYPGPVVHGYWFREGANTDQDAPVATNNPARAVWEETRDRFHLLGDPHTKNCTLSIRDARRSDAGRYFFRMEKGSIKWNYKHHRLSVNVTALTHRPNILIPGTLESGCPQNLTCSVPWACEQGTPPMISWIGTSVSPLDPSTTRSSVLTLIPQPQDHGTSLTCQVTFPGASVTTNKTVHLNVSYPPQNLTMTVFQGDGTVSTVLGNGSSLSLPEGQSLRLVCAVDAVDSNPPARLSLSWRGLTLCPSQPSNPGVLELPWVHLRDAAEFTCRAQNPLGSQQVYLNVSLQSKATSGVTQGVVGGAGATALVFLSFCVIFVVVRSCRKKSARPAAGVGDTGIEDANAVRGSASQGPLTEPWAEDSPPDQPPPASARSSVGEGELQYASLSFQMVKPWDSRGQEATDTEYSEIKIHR

Trypanosoma cruzi = assay: Trypanosoma cruzi phosphomannomutase and mannose-1-phosphate guanylyltransferase assay; type: functional; conditions: 10 µM
[5] = target: T2, Arginase-2, mitochondrial (Homo sapiens) (UniProt P78540); assay: in vitro enzyme assay to detect the production of urea directly proportional to the activity of Arginase II; type: functional; conditions: 33.3 µM; note: in the data most compounds retested in dose-response had high values
T2 sequence (whole entry): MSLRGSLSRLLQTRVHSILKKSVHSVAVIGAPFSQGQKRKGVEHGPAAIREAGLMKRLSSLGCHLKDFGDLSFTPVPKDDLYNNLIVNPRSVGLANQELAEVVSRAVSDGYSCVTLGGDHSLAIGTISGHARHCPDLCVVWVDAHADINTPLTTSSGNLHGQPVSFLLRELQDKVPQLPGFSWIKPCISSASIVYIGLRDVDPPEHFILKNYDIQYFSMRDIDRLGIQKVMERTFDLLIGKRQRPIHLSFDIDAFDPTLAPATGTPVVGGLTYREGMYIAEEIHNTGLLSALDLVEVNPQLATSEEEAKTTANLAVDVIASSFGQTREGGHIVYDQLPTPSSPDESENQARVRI

[6] = target: T3, Proteasome subunit beta (Trypanosoma cruzi) (UniProt O96673); assay: Trypanosoma cruzi proteasome chymotrypsin-like activity (TcProtChymo) assay.; note: in the data most compounds retested in dose-response had high values; type: functional; conditions: 9.37 µM
T3 sequence (whole entry): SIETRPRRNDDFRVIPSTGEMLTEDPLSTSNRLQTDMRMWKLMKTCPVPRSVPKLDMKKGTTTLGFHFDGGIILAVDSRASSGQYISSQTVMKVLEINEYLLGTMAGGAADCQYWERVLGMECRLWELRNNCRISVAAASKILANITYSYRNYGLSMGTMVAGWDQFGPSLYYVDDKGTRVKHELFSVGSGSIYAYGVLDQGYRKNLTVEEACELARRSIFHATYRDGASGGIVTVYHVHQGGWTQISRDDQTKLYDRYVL

Homo sapiens = species: Homo sapiens; assay: To identify inhibition of the IFN signalling (Jak-Stat) pathway via expression of an eGFP reporter gene under the control of an IFN-stimulated response element (ISRE) containing MxA promoter.; type: functional; conditions: 30 µM
[7] = target: T4, Tyrosyl-tRNA synthetase, putative (Trypanosoma cruzi (strain CL Brener)) (UniProt Q4DSP6); assay: Trypanosoma cruzi tyrosyl tRNA synthetase (TcYRS) _High Tyrosine SOP; type: functional; conditions: 30 µM; note: in the data most compounds retested in dose-response had high values
T4 sequence (whole entry): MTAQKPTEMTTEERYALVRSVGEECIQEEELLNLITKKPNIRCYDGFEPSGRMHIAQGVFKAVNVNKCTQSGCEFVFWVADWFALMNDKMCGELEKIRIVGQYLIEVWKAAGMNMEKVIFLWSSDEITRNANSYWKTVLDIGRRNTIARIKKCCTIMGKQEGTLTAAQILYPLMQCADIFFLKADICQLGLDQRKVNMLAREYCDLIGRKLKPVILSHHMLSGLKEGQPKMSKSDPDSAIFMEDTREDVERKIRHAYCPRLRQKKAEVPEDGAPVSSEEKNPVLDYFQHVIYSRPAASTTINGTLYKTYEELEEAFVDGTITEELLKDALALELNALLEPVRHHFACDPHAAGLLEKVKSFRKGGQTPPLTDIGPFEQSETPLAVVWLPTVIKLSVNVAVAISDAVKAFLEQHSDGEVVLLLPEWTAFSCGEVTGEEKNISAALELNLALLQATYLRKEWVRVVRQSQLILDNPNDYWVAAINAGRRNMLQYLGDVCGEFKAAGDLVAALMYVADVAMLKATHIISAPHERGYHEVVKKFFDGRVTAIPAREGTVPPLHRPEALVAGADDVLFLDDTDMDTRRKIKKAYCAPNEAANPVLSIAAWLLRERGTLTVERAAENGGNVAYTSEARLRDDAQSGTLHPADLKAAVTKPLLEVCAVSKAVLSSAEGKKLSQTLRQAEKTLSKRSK

[8] = target: T4, Tyrosyl-tRNA synthetase, putative (Trypanosoma cruzi (strain CL Brener)); assay: Trypanosoma cruzi tyrosyl tRNA synthetase (TcYRS) SOP; type: functional; conditions: 30 µM
[9] = target: Chromo domain-containing protein 1 (Saccharomyces cerevisiae (strain ATCC 204508 / S288c) (Baker's yeast)) (UniProt P32657); assay: ScCHD-1 Enzyme Inhibition Assay; type: functional; conditions: 30 µM; note: in the data most compounds retested in dose-response had high values
Chain of Chromo domain-containing protein 1 (Saccharomyces cerevisiae (strain ATCC 204508 / S288c) (Baker's yeast)) (P32657 whole entry, the tested form may be a part): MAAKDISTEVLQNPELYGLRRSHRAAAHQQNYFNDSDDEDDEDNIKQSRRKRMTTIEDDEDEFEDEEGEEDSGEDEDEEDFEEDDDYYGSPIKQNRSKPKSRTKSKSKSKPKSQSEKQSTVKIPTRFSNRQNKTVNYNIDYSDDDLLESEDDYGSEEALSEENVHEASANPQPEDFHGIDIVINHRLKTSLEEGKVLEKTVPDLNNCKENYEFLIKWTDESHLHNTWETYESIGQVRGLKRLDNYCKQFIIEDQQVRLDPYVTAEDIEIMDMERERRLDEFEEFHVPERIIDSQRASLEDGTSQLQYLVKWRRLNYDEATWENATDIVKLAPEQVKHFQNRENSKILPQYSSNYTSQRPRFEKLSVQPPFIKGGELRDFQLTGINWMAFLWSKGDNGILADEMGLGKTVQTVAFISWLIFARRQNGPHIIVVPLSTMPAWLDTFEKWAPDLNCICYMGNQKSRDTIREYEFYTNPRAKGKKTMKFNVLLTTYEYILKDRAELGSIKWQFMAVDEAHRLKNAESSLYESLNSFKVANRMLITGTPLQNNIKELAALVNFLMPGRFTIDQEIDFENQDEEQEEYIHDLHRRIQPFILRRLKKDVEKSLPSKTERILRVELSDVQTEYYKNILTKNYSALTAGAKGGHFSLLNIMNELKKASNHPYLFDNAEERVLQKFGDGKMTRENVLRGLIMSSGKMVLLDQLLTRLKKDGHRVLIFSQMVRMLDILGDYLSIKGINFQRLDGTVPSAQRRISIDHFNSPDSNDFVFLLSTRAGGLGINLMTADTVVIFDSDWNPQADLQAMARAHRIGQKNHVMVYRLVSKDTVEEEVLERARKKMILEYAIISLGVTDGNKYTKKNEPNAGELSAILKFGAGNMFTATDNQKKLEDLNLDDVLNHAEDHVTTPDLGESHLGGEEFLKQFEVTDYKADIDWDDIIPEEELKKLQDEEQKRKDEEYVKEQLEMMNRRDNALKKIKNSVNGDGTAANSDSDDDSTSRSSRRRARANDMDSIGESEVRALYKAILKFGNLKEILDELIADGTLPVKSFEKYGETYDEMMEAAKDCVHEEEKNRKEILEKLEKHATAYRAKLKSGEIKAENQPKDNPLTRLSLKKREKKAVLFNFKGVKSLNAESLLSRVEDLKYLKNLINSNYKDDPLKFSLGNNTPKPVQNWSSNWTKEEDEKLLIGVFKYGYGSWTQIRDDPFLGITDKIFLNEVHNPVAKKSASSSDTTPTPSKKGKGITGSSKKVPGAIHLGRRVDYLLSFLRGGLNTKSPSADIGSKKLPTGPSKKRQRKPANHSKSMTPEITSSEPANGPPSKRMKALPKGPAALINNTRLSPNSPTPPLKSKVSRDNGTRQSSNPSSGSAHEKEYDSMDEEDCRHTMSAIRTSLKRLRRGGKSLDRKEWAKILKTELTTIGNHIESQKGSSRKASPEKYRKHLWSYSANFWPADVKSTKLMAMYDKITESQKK

Chain of Protein translocase subunit SecA (Escherichia coli (strain K12)) (P10408 whole entry): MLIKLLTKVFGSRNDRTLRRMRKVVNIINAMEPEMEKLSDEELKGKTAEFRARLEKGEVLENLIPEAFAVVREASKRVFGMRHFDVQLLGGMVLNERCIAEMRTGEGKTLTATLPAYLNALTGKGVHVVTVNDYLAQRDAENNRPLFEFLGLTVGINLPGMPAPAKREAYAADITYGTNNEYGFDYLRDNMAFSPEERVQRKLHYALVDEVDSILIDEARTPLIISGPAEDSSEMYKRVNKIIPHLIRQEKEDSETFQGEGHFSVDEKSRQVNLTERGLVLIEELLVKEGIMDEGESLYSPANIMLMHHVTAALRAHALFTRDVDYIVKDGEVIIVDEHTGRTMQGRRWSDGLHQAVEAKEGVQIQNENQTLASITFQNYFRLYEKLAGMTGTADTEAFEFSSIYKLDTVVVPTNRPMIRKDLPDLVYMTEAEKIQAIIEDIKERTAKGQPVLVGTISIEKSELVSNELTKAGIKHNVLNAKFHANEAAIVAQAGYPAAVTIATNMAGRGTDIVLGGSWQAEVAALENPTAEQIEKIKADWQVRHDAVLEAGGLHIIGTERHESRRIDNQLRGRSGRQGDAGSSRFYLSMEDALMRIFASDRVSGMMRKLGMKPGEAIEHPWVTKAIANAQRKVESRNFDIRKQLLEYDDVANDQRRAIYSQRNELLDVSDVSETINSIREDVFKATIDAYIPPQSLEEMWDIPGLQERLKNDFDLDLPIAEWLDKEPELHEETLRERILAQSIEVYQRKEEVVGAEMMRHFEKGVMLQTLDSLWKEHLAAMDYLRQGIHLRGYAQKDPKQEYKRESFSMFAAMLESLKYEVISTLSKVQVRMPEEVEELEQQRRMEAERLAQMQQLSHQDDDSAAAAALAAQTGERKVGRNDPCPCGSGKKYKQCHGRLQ

| Structure (SMILES) | Percent Effect [1] [%] | Percent Effect [2] [%] | Percent Effect [3] [%] | Percent Effect [4] [%] | Percent Effect (Trypanosoma cruzi) [%] | Percent Effect [5] [%] | Percent Effect [6] [%] | Percent Effect (Homo sapiens) [%] | Percent Effect [7] [%] | Percent Effect [8] [%] | Percent Effect [9] [%] |
| --- | --- | --- | --- | --- | --- | --- | --- | --- | --- | --- | --- |
| COc1ccc(C2CCCN2S(=O)(=O)N(C)CC(C)C)cc1 (stereo not given) | -1.74 | -6.94 | 6.36 | -0.345 | -2.62 | -3.97 | 5.61 | -1.6 | -5.26 | -10.3 | -2.11 |
| CCNC(=O)CN1CCCN(C(=O)C2CCCc3[nH]ncc32)CC1 (stereo not given) | -3.9 | 8.11 | -2.94 | 6.84 | 1.66 | 5.21 | 5.75 | -11.9 | 3.23 | 8.64 | -4.21 |
| CC(=O)N(C)CC(=O)Nc1cccc(N2CCN(CC3CC3)CC2)c1 | -6.27 | 5.41 | -9.55 | 0.217 | -1.86 | -13.2 | 1.46 | 4.97 | 3.23 | 11.1 | 0.0532 |
| Cc1nccn1C1CCCN(C(=O)c2cc3ccccc3[nH]2)C1 (stereo not given) | -6.7 | 2.53 | -10.1 | 1.72 | -2.74 | 0.76 | -4.83 | 27.9 | -2.46 | -3.8 | -6.65 |
| CCOc1ccccc1C(CC(=O)Nc1ccccc1F)NC(C)=O (stereo not given) | -4.23 | 10.5 | 0.587 | 13.4 | 2.82 | -1.92 | -4.18 | -32.5 | 3.43 | 9.76 | -4.56 |
| Cc1noc([C@@H]2C[C@H]3OCC[C@H]3N(S(=O)(=O)c3cccnc3)C2)n1 | -2.85 | 11 | -6.86 | 6.79 | 5.75 | -5.19 | 4.02 | -3.51 | 3.12 | 11.1 | -6.9 |
| COc1cc(C)c(C(C)NC(=O)Nc2nnc(C)s2)cc1OC (stereo not given) | -4.05 | 5.41 | -4.62 | 14.6 | 7.72 | 1.24 | 7.64 | 11.2 | 2.15 | 11.1 | -3.99 |
| O=C(NC1CC1)[C@H]1C[C@H]2OCC[C@H]2N(CC2CC2)C1 | -4.51 | -2.67 | 3.02 | 9.5 | -3.28 | -55.7 | 0.513 | 6.42 | -4.17 | -7.5 | 4.05 |
| CC(C)OCCN1CCN(C(=O)c2cccc(CC#N)c2)CC1 | -0.779 | 18.2 | -4.35 | -10.2 | -8.99 | 4.27 | 11.2 | 18.6 | 4.85 | 9.76 | -7.58 |
| COCCN1CCC(NC(=O)C2(c3cc(C)cc(C)c3)CC2)CC1 | -5.08 | 0 | -4.53 | -1.6 | -1.59 | 0.719 | -1.95 | -10.6 | 1.48 | -1.24 | 6.15 |
